From PubChem BioAssay AID430 (Sanford-Burnham Center for Chemical Genomics, 2006) come the findings set out here.

About 1,100 (1.7%) of roughly 63,000 compounds were called active. The full list was thinned out, with actives kept by preference. Results with a measured potency or affinity are listed apart. Unmarked numbers belong to inactive results. No stated cut-off is given here; in the data, active means cytotoxicity above about 50%; inactive means the rest.

This assay is described as follows: HPDE-C7 pancreatic duct cell viability loss – fluorescence, HTS (AID 430).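 Further: cells exposed to compound for 48 hours before viability readout; 0% = vehicle and 100% = reference cytotoxic drug.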 The settings on record: HPDE-C7 pancreatic duct cells viability, at 10 µM, stronger effect = higher value.
Turning to `COCCn1c(SCC(=O)OCc2ccccc2)nc2c1c(=O)[nH]c(=O)n2C`, the cytotoxicity was -3.3%.

For `CC(C(=O)N1CCN(c2ccccc2)CC1)N1C(=O)C2CC=CCC2C1=O` (centres undefined), the cytotoxicity is -2.6%.

In the case of `COc1cccc(OCc2nc3ccccc3[nH]2)c1`, the cytotoxicity was -1.9%.

As to `CCOc1cc(S(=O)(=O)NCC2OCCc3ccccc32)c(OCC)cc1-n1cnnn1` (centres undefined), the cytotoxicity was 2.3%.

Consider `O=C(CCCCn1c(=O)c2ccccc2n(Cc2ccc(F)cc2Cl)c1=O)NCc1ccco1`, for which the cytotoxicity was 2.9%.

On to `CCCCCn1c(N)c(C#N)c2nc3ccccc3nc21`, for which the cytotoxicity is 3.3%.

Turning to `CCOC(=O)c1ccc(N2CC(O)=C(c3nc4ccccc4c(=O)[nH]3)C2=N)cc1`, the cytotoxicity was 38.3%.

Consider `Oc1ccc(Nc2nc(-c3ccc(O)cc3)cs2)cc1`, for which the cytotoxicity is 78.4% (active).

With `O=C1NC(c2cccs2)Nc2sc3c(c21)CCCC3` (centres undefined), the cytotoxicity was 0.6%.

Take `COc1ccccc1-c1nnc(SCC(=O)Nc2c(Cl)cccc2Cl)o1`: the cytotoxicity is -1.3%.

In the case of `CCOC(=O)CC(=O)CSc1[nH]c(=O)cc(C)c1C#N`, the cytotoxicity was -1.4%.

For `CCN(CC)c1ccc2cc(-c3nc4ccccc4n3C)c(=O)oc2c1`, the cytotoxicity was 67% (active).

Take `Cc1nnc(SCC(=O)n2c3c(c4ccccc42)CCCC3)s1`: the cytotoxicity is -1%.

For the molecule `Cc1ccc(C)c(CN2CCCNC2=O)c1`, the cytotoxicity was -5.7%.

Turning to `Fc1ccc2[nH]c3c(N4CCN(c5ccccc5)CC4)ncnc3c2c1`, the cytotoxicity is 10.8%.

Consider `CCc1cc(C(=O)COc2ccccc2F)c(O)cc1O`, for which the cytotoxicity was 5.5%.

Regarding `COc1cc(S(=O)(=O)n2nnc3ccccc32)c(OC)cc1Cl`, the cytotoxicity was 60.8% (active).

As to `N#Cc1nc(-c2ccc(OCc3ccccc3)cc2)oc1N1CCOCC1`, the cytotoxicity was 14.5%.

As for `CC(=O)c1cnc2cc(-c3ccccc3)nn2c1C`, the cytotoxicity is -20.8%.

For `Cc1cc(SCC#N)n2nc(C)c(-c3ccccc3)c2n1`, the cytotoxicity is -24.7%.

As for `O=C(NC1CCCCC1)N1CCC(n2c(=O)[nH]c3ccccc32)CC1`, the cytotoxicity is -3.9%.

As to `OCCNCC(O)Cn1ccc2ccccc21` (centres undefined), the cytotoxicity is -15.1%.

Take `O=C(Oc1ccc(Cl)c2cccnc12)N1CCOCC1`: the cytotoxicity is 10.3%.

Turning to `CN(C)c1ccc(CNC(=O)C2CCN(S(=O)(=O)c3ccc4c(c3)CCC(=O)N4)CC2)cc1`, the cytotoxicity was 3.1%.

Turning to `CCCOc1ccc(C2C(=O)N(C3CCCCC3)CC(=O)N2CCC)cc1OC` (centres undefined), the cytotoxicity was -24.3%.

For `Nc1nonc1C(=O)NCCNC(=O)c1ccccc1F`, the cytotoxicity is -4.8%.

For `O=C(CCNS(=O)(=O)c1cccc2nsnc12)N1CC(=O)N(CCc2ccccc2)C(=O)C1`, the cytotoxicity was -14.8%.

As to `COc1cc(Cn2c(-c3nonc3N)nc3ccccc32)ccc1C`, the cytotoxicity was 30.4%.

Regarding `Nc1c(C(=O)NC2CCCC2)c2nc3ccccc3nc2n1/N=C/c1cccnc1`, the cytotoxicity was 62.6% (active).

On to `CN1CCN(c2nc(N3CCN(CCO)CC3)nc3ccccc23)CC1`, for which the cytotoxicity was -2.1%.

Consider `CCN(Cc1cc2cc(C)ccc2[nH]c1=O)C(=O)c1cccc(OC)c1`, for which the cytotoxicity was 0.1%.

As to `CCOc1ccc(NC(=O)CN2C(=O)COc3ccc(Cl)cc32)cc1`, the cytotoxicity was -2%.

As to `Cc1ccc(N2C(=O)C(Cl)=C(Nc3c(C)n(C)n(-c4ccccc4)c3=O)C2=O)cc1`, the cytotoxicity was -0.2%.

As to `Cc1cccc2cc(COC(=O)c3cccnc3)c(=O)[nH]c12`, the cytotoxicity was 8.9%.

Consider `C=C(C)CSc1nnc(-c2ccccc2)n1N`, for which the cytotoxicity was -23.4%.

For the molecule `CCCCOCCCNC(=O)Cc1cccs1`, the cytotoxicity is -16.7%.

Consider `CC(=O)N1CCN(S(=O)(=O)c2ccc(C)cc2)C1C(C)C` (centres undefined), for which the cytotoxicity is 11%.

Regarding `CCc1cc(C(=O)Cc2ccc(F)cc2)c(O)cc1O`, the cytotoxicity was 54.4% (active).

As for `CSc1cccc(-n2cc(-c3ccc4c(c3)OCO4)[nH]c2=O)c1`, the cytotoxicity was 52.8% (active).

On to `CC1(C)CC(=O)C2=C(C1)NC(SCC(=O)Nc1ccccc1)=C(C#N)C21CCCCC1`, for which the cytotoxicity was -19.2%.

Consider `CC(=O)NC(C)C(=O)OCC(=O)c1ccc(Cl)s1` (centres undefined), for which the cytotoxicity was -1.2%.

Regarding `C=CCn1c(SCCC(=O)O)nc2c1c(=O)n(C)c(=O)n2C`, the cytotoxicity is -15.6%.

With `Cc1cc(C)nc(-n2nc(C)cc2NC(=O)c2ccc(Br)o2)n1`, the cytotoxicity was 25.7%.

`Cc1ccc(S(=O)(=O)C2(C(=O)N3CCN(C4CCCCC4)CC3)CC2)cc1`: the cytotoxicity is 6.1%.

Consider `CCN1C(=O)c2cccc3c(S(=O)(=O)Nc4nc(C)cs4)ccc1c23`, for which the cytotoxicity is 58.9% (active).

Regarding `Cc1cc(C(=O)Nc2c(F)cc(F)cc2Br)no1`, the cytotoxicity is 0.9%.

For the molecule `COc1ccc(-c2oc3ncnc(NCCCN4CCOCC4)c3c2-c2ccc(OC)cc2)cc1`, the cytotoxicity is 67.3% (active).

For the molecule `Cn1c(C(=O)Nc2ccc3c(c2)OCCO3)cc2c(=O)n(C)c3ccccc3c21`, the cytotoxicity was 60% (active).

Turning to `CN(C)C(=O)N1CCN(C(=O)c2ccccc2Sc2ccccc2C#N)CC1`, the cytotoxicity was -6.6%.

Take `Cc1ccc(-c2nsc3c(N4CCN(C(=O)c5ccco5)CC4)ncnc23)cc1`: the cytotoxicity is -21.7%.

For `COc1ccc(N2CCN(CC(O)c3c[nH]c4ccc(OC)cc34)CC2C)cc1` (centres undefined), the cytotoxicity was 41.3%.

For the molecule `CCOC(=O)c1sc(NC(=O)CCSC)nc1C`, the cytotoxicity is 26.2%.

As for `Cc1nc(CNS(=O)(=O)c2ccc3c(c2)CCCC3)cs1`, the cytotoxicity is -11.4%.

On to `c1ccc(-c2nnc(-c3ccccn3)nn2)nc1`, for which the cytotoxicity was 6.6%.

Consider `O=C(c1ccncc1)N1CCN(C(=O)c2cccs2)CC1`, for which the cytotoxicity was -5.3%.

In the case of `CC(=O)c1cccc(NC(=O)c2ccc(NS(C)(=O)=O)cc2)c1`, the cytotoxicity was 17.5%.

In the case of `CCOC(=O)c1sc(NCCNc2nc(C)c(C(=O)OCC)s2)nc1C`, the cytotoxicity is -1.3%.

In the case of `CCOC(=O)N1CCN(S(=O)(=O)c2ccc(C(=O)Nc3ccc(F)cc3F)cc2)CC1`, the cytotoxicity is 58% (active).

Turning to `CC(=O)N1CCN(C(=O)COc2ccc(Br)cc2)CC1`, the cytotoxicity was 4.1%.

For `CC(C)OC(=O)CC(=O)CSc1nc2c(cc1C#N)CCC2`, the cytotoxicity was 49.9%.

Take `Cc1cc2c(c(=O)n1CCN(C)C)C(c1ccc(Cl)cc1)C(C#N)=C(N)O2` (centres undefined): the cytotoxicity was -13.8%.

Regarding `CCCC(c1nnnn1C1CCCCC1)N1CCN(c2ncccn2)CC1` (centres undefined), the cytotoxicity was -4%.

Consider `Cc1ccc(OCc2nc(-c3ccccn3)no2)c(Br)c1`, for which the cytotoxicity was 12.5%.

`COC(=O)/C(=C1/Oc2cc(C)oc(=O)c2S1)C(F)(F)F`: the cytotoxicity was 76.7% (active).

Regarding `Cc1cccc(Cn2cnc3c(nnn3Cc3ccc(F)cc3)c2=O)c1`, the cytotoxicity was 1.3%.

For the molecule `COCCOC(=O)C1=C(C)NC(=O)NC1c1ccc(OC(=O)c2ccco2)c(OC)c1` (centres undefined), the cytotoxicity was -1.8%.

`CCCn1c(CNc2ccc(Br)cc2)nc2ccccc21`: the cytotoxicity was 50.8% (active).

On to `CC(C)NC(=O)Cn1c(SCC(=O)N2CCCCCC2)nc2ccccc21`, for which the cytotoxicity is -7.8%.

On to `Cc1ccc(Cn2nc(C)c(NC(=O)c3cc(-c4ccc5c(c4)OCO5)on3)c2C)cc1`, for which the cytotoxicity was 16.2%.

As for `COC(=O)c1c(C)oc(C)c(C(=O)OC)c1=O`, the cytotoxicity was 1.7%.

Regarding `COc1cccc(N2CCN(c3ncnc4c3[nH]c3ccc(F)cc34)CC2C)c1` (centres undefined), the cytotoxicity is 114% (active).

Regarding `O=C(Nc1nc(-c2ccc(Cl)s2)cs1)c1cccs1`, the cytotoxicity was 12.2%.

For `Cc1nnc2n1N=CC=C(C(C)(C)C)S2`, the cytotoxicity is -5.2%.

As for `CCCCOC(=O)Cn1c(=O)c2c(nc(Br)n2Cc2ccccc2)n(C)c1=O`, the cytotoxicity was -12.6%.

`COC(=O)c1cc(=O)n(Cc2ccc3c(c2)OCO3)c(=Nc2ccccc2)s1`: the cytotoxicity is 34.9%.

`CC1=C(C(=O)OCc2ccccc2)C(c2ccc(C)o2)C2=C(CCCC2=O)N1` (centres undefined): the cytotoxicity was 54.4% (active).

With `COc1ccc(N2CCN(C(=O)c3ccc(S(=O)(=O)N4CCOCC4)cc3)CC2)cc1`, the cytotoxicity was 3.1%.

Consider `CCCc1nc(SCC(=O)N2CCc3ccccc32)c2c(=O)n(C)c(=O)n(C)c2n1`, for which the cytotoxicity is 5.3%.

For `COc1ccc(-c2cc3ccccc3n2CC(O)CN2CCOCC2)cc1` (centres undefined), the cytotoxicity was -1.1%.

Take `COc1cc(CO)cc(-c2cc(CO)cc(OC)c2OC)c1OC`: the cytotoxicity was 4%.

As to `CCC1CCCCN1S(=O)(=O)c1ccc(C(=O)Nc2nnc(-c3cccs3)o2)cc1` (centres undefined), the cytotoxicity was 37.7%.

On to `CCOC(=O)CSC1=C(C#N)C(c2ccccc2OC)CC(=O)N1` (centres undefined), for which the cytotoxicity was 54.9% (active).

For the molecule `CCC(Sc1nccn1C)C(=O)Nc1cccc2ccccc12` (centres undefined), the cytotoxicity was -6.2%.

Regarding `CCCCNC(=O)Nc1cc(C(F)(F)F)c[nH]c1=O`, the cytotoxicity was 4.6%.

Regarding `COc1ccc(CCNC(=O)Cn2c(=O)n(Cc3ccco3)c(=O)c3ccc(Cl)cc32)cc1OC`, the cytotoxicity was 13.9%.

Regarding `O=C(N1CCN(c2ccccn2)CC1)N1c2ccccc2Sc2ccccc21`, the cytotoxicity was 66.7% (active).

For `Cc1oc(C)c2c(=O)ccc3c(c12)OC(N)=C(C#N)C3c1ccccc1` (centres undefined), the cytotoxicity was -51.8%.

Take `COc1cccc(CNC(=O)c2cc3oc4ccccc4c3n2C)c1OC`: the cytotoxicity is 53.5% (active).

With `S=C(N=Nc1ccccc1)NNc1ccccc1`, the cytotoxicity is 58.8% (active).

With `O=C1CC(N2CCOCC2)C(=O)N1c1ccc2c(c1)OCO2` (centres undefined), the cytotoxicity was -4.6%.

On to `O=C(Nc1ccc(OC(=O)c2ccco2)cc1)c1ccco1`, for which the cytotoxicity is -10.9%.

As for `CCCOCCOC(=O)C1=C(C)NC(=O)NC1c1cc(Cl)c(O)c(OC)c1` (centres undefined), the cytotoxicity was -9.1%.

For `CC1(C)Cc2c(C#N)c(N3CCOCC3)nc(Cc3ccccc3)c2CO1`, the cytotoxicity was 46.8%.

`CC(C)NC(=O)Cn1c(SCC(=O)N2CCc3ccccc3C2)nc2ccccc21`: the cytotoxicity was 129% (active).

With `O=C(Nc1c2c(nn1-c1ccc(F)cc1)CSC2)c1ccc(S(=O)(=O)N2CCOCC2)cc1`, the cytotoxicity was -9.4%.

Consider `COc1ccccc1C(=O)Nc1ccc2c(c1)nc(CCNC(C)=O)n2C`, for which the cytotoxicity was -7.3%.

In the case of `CCCCOC(=O)CSc1nc(N)c(C#N)c(-c2ccc(OCC)cc2)c1C#N`, the cytotoxicity was 5.1%.

On to `COc1ccc(OC)c(NC(=O)c2cc3n(n2)C(C(F)(F)F)CC(c2ccc4c(c2)OCO4)N3)c1` (centres undefined), for which the cytotoxicity was 44.5%.

Regarding `Oc1ccc(-c2nc(-c3ccc(O)c(O)c3)cs2)cc1`, the cytotoxicity is 73.5% (active).
